Columns and labels:
Experiment in all cases: PBM binding z-score (relative to random genomic background probes); higher = stronger binding; sequences stand for … in GC…GCGATTGACAGCGTAGAATGAAGG
[1] = tested on: FXR:RXRa (NR concentration 270 nM, RXRa partner concentration 90 nM)
Procedure, shortened: (§1)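 Binding z-scores take random background probes as their reference. They come from custom Agilent 4×180K protein-binding microarrays incubated 1 h with ligand-free nuclear receptor dimers, with antibodies against each partner (one per run) detecting binding. Scanned fluorescence was regression-normalized.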

[2] = tested on: LXRa:RXRa (NR concentration 270 nM, RXRa partner concentration 90 nM)
Procedure, shortened: as §1

[3] = tested on: LXRa homodimer (NR concentration 270 nM)
Procedure, shortened: as §1

[4] = tested on: LXRb:RXRa (NR concentration 270 nM, RXRa partner concentration 90 nM)
Procedure, shortened: as §1

[5] = tested on: LXRb homodimer (NR concentration 270 nM)
Procedure, shortened: as §1

[6] = tested on: PPARa:RXRa (NR concentration 270 nM, RXRa partner concentration 90 nM)
Procedure, shortened: as §1

[7] = tested on: PPARg:RXRa (NR concentration 180 nM, RXRa partner concentration 90 nM)
Procedure, shortened: as §1

[8] = tested on: PPARg:RXRa 270nM:90nM, anti-RXR (NR concentration 270 nM, RXRa partner concentration 90 nM)
Procedure, shortened: as §1

[9] = tested on: PPARg:RXRa 30nM:10nM, anti-RXR (NR concentration 30 nM, RXRa partner concentration 10 nM)
Procedure, shortened: as §1

[10] = tested on: PPARg:RXRa 90nM:30nM, anti-RXR (NR concentration 90 nM, RXRa partner concentration 30 nM)
Procedure, shortened: as §1

Sequence | PBM binding z-score [1] | PBM binding z-score [2] | PBM binding z-score [3] | PBM binding z-score [4] | PBM binding z-score [5] | PBM binding z-score [6] | PBM binding z-score [7] | PBM binding z-score [8] | PBM binding z-score [9] | PBM binding z-score [10]
TCTAGCACGCCAGAGGGTCACTCAAGAGGTACGG | 1.04 | 1.11 | -0.323 | 0.821 | -0.814 | 2.01 | 0.836 | 1.13 | 1.71 | 1.2
CCTATTAGTTGACCATAAGGTCAACCGAAGCTCG | 4.88 | 4 | 3.35 | 3.83 | 1.73 | 4.06 | 1.48 | 3.02 | 1.42 | 2.61
CCTACTGGGCCAAGAAGGTCATTGATGCCGATAA | 1.94 | 2.35 | 0.897 | 2.47 | -0.675 | 3.5 | 2.17 | 2.94 | 0.664 | 1.87
CGTCCAAGGTCAGAGATGTCAGTGAATGCCGAGT | 4.67 | 2.73 | 0.142 | 1.82 | -0.161 | 3.59 | 2.24 | 2.19 | 0.132 | 1.04
CATACAGGGTTAGCTAGGCCAGAGTAGGGACGGC | 0.0541 | 0.22 | -0.431 | -0.176 | -0.302 | 0.689 | 0.625 | 0.647 | -0.0439 | 0.397
CAAACTAGGGCACAGAGGTCAAAGTCCGTGCGTA | 5.59 | 5.41 | 5.74 | 4.88 | 1.2 | 5.71 | 7.92 | 6.9 | 4.71 | 6.59
TCTAGCAGGCCAGAGGGTCACTAAAGAGGTACGG | 0.744 | 0.827 | -0.521 | 0.924 | -1.08 | 2.12 | 1.48 | 2.66 | 1.97 | 2.41
ATCGAAAGGTCGGGGTGAGTATAGAGAAAGGGAA | 3.39 | 3.1 | 0.378 | 3.56 | 1.97 | 4.39 | 2.87 | 2.83 | 1.07 | 2.04
CGTCCAAGGTCAGAGACGTCAGTGAATGCCGAGT | 4.49 | 2.77 | -0.161 | 1.87 | -0.32 | 3.7 | 1.97 | 2.41 | 0.132 | 1.48
GCGACTGGGGAATCAGCAGGTTACCATAACTTAA | -0.766 | -0.57 | -0.287 | 0.0771 | -1.25 | 0.0843 | 0.0906 | -0.19 | -0.448 | -0.292
CCTCCTGGGCCAAAGGTCATTGATTCCAATGCTC | 4.65 | 5.11 | 3.68 | 4.79 | 0.666 | 5.6 | 9.24 | 8.76 | 10.1 | 10.1
TCGAGTAGGTTTGGGGCATTCAGAATGGCGTCGA | -0.5 | -0.529 | -0.289 | 0.316 | -0.295 | 0.0771 | -0.558 | 0.475 | 0.701 | 0.598

Source: the supplement of paper PMC6555819
